Most compounds without a hit are left out; they make up all but 0.83% or so of the library.
SRC1 inh: inhibits human SRC1 coactivator | Q15788 | HEK293 GAL4-SRC1 luciferase reporter, luminescence | inhibition, % at 3.6 µM | actives 0.12% (n = 360,000) | AID 588354;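 active = inhibition above the campaign mean plus 3 SD, with each screening campaign given its own cutoff, cut at about 60% in these data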;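 note: 0% = DMSO treated cells and 100% = gossypol at 36 µM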
NCOA3 inh: inhibits human SRC3 coactivator; Q9Y6Q9; HEK293 GAL4-SRC3 luciferase reporter, luminescence; inhibition, % at 3.6 µM; actives 0.17% (n = 360,000); AID 588352;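 active = inhibition above a per-campaign cutoff, the mean of all compounds plus 3 SD, cut at about 60% in these data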;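 note: 0% = DMSO-treated cells and 100% = gossypol-treated cells at 36 µM; higher means less SRC3-driven luciferase light from the GAL4 reporter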
LRH-1 inv ag: suppresses constitutive activity of human LRH-1; O00482; HEK293T StAR-luciferase reporter, LRH-1 transfected, 24 h; inhibition, % at 3.6 µM; actives 0.13% (n = 360,000); AID 602396;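 active = inhibition above the mean inhibition of all tested compounds plus 3 SD, cut at about 73% in these data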;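 note: 0% = DMSO wells and 100% = reporter-only cells lacking LRH-1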
SRC2 inh: human SRC2 (NCOA2) inhibition; Q15596; inhibition, % at 9 µM; actives 0.17% (n = 370,000); HEK293 GAL4-SRC2 luciferase reporter, luminescence;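 active = inhibition above the mean inhibition of all tested compounds plus 3 SD, set per campaign, cut at about 52% in these data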;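 note: 0% = DMSO treated cells and 100% = cells given Gossypol at 36 µM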
COUP-TFII inh: inhibitors of human COUP-TFII (NR2F2); inhibition, % at 8.6 µM; HEK293T NGFI-A luciferase reporter, luminescence; actives 0.7% (n = 370,000); AID 686940; P24468;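 active = inhibition above a per-plate cutoff, mean inhibition of test wells between control levels plus 3 SD, cut at about 38% in these data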;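 note: cells cotransfected with COUP-TFII expression vector driving the NGFI-A reporter; 0% = median of COUP-TF2 test wells and 100% = reporter-only cells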
Gal4-VP16 ctr: counter-screen for COUP-TFII antagonists: inhibitors of VP16 | shares compounds with COUP-TFII inh | HEK293 Gal4-VP16 luciferase reporter, luminescence | inhibition, % at 8.5 µM | actives 25% (n = 2,500) | AID 687007; in the data active = inhibition above about 13%
COUP-TFII conf: confirmation of human COUP-TFII (NR2F2) inhibitors. inhibition, % at 8.5 µM. shares compounds with COUP-TFII inh. AID 687008. HEK293 NGFI-A luciferase reporter, luminescence. actives 45% (n = 2,500);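 active = mean inhibition over three repeats above a set limit taken from the earlier primary screen, cut at about 38% in these data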;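 note: 100% = cells given the luciferase reporter alone without the COUP-TF2 vector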
Numbers without * were called inactive; nt = not tested or not shown.

SMILES	SRC1 inh	NCOA3 inh	LRH-1 inv ag	SRC2 inh	COUP-TFII inh	Gal4-VP16 ctr	COUP-TFII conf
CN(Cc1ccc(OC(F)F)cc1)C(=O)c1cccc(S(=O)(=O)N2CCN(c3ccccc3)CC2)c1	8.7	23.2	28.1	24.3	66.7*	13.2*	55.4*
CC[C@@]1(c2ccc(C)cc2)C(=O)N(C(=O)OC(C)C)N1C(=O)OC(C)C	nt	nt	nt	5.5	-18.9	nt	nt
COc1ccc(C(=O)N2CCN(Cc3ccccc3C(F)(F)F)CC2)cc1	-10.0	-20.0	0.0	10.7	79.8*	-0.5	6.4
CCCN(CC(=O)Nc1ccccc1C)C(=O)COc1c(C)cccc1C	-6.3	11.7	-6.2	-5.5	5.9	nt	nt
O=C(OC12CCCN(C1)/C(=C/c1ccncc1)C2)c1ccco1 (stereo unspecified)	nt	nt	nt	2.4	38.5*	5.4	22.6
CN(C)c1cc[n+](CC[n+]2ccc(N(C)C)cc2)cc1	-22.1	-9.6	-0.1	11.8	-6.2	nt	nt
Cc1ccc(-n2c(C)c([N+](=O)[O-])c3ccc(O)c(CN(C)C)c32)cc1	48.9	41.6	-10.4	35.8	42.8*	14.4*	21.0
CN1[C@@H](Cc2ccccc2)COc2cc(F)ccc2S1(=O)=O	nt	nt	nt	-4.8	5.6	nt	nt
O=C(NCCc1c[nH]c2ccccc12)C(=O)NCC(c1cccnc1)N1CCN(c2ccccc2)CC1 (stereo unspecified)	16.1	21.4	28.3	27.6	67.3*	0.3	33.8
O=C1N2Cc3ccccc3C2CS(=O)(=O)N1C1CCCC1 (stereo unspecified)	nt	nt	nt	10.8	-11.8	nt	nt
O=C(Nc1cccc(O)c1)c1cc(-c2ccccc2Cl)on1	-18.8	-8.5	-10.3	30.9	60.5*	-11.9	10.1
O=C(c1cc(Cl)ccc1F)N1CCCC(c2nc(-c3cccs3)no2)C1 (stereo unspecified)	nt	nt	nt	7.7	6.2	nt	nt
CC(C)(C)OC(=O)NCCCC[C@H](NC(=O)c1nc[nH]c1C(=O)NCc1ccc(CNC(=O)OC(C)(C)C)cc1)C(=O)OC(C)(C)C	-4.9	-1.8	8.6	-1.3	7.2	nt	nt
O=C(O)CCCCCCCC(=O)O	3.2	-8.9	0.4	-12.8	14.9	nt	nt
Cc1ccc(NC(=O)CCN2CCN(CCO)CC2)cc1	-5.6	-38.3	-11.3	-17.6	-5.5	nt	nt
O=C(CCCOc1ccccc1)Nc1ccc(Cl)c(S(=O)(=O)N2CCOCC2)c1	12.0	17.6	21.2	32.3	49.2*	8.5	28.4
Cc1cc(C)cc(NC(=O)C2CCN(S(=O)(=O)c3ccc4c(c3)NC(=O)C(C)S4)CC2)c1 (stereo unspecified)	-12.8	1.7	12.1	10.8	10.9	nt	nt
O=C(Nc1ccc2nc3n(c(=O)c2c1)CCCCC3)c1cc([N+](=O)[O-])ccc1F	6.5	-8.5	36.8	37.2	13.9	nt	nt
COc1ccc(OC)c(S(=O)(=O)N2CCCCC2C(=O)N2CCCN(C)CC2)c1 (stereo unspecified)	nt	nt	nt	-37.9	11.6	nt	nt
O=C1C2C3C=CC(C3)C2C(=O)N1c1ccc(N2CCN(c3ccccn3)CC2)c([N+](=O)[O-])c1 (stereo unspecified)	11.9	27.9	25.0	4.8	42.0*	1.2	25.4
COc1ccc(CCN2C(=O)CSC2=Nc2ccc(C(C)C)cc2)cc1OC	18.2	-0.9	29.6	29.4	63.6*	14.5*	61.6*
COCCN=c1scc(-c2ccc3c(c2)NC(=O)CO3)n1/N=C(\C)c1ccc(O)cc1	-7.8	15.1	11.3	23.1	37.9*	-8.4	0.4
COc1ccc(S(=O)(=O)Nc2ccc(F)cc2)cc1N(C)S(=O)(=O)c1ccc(Cl)cc1	-5.5	0.1	-3.5	7.3	14.2	nt	nt
Cc1nc2sc(C(=O)NCc3ccncc3)c(N)c2c(C)c1Cl	nt	nt	nt	10.1	-1.6	nt	nt
COc1ccc(-[n+]2c(C)cc(/C=C3\Sc4ccccc4N3C)cc2C)cc1	70.7*	74.5*	98.4*	-88.5	82.3*	-34.7	66.5*
SMILES	SRC1 inh	NCOA3 inh	LRH-1 inv ag	SRC2 inh	COUP-TFII inh	Gal4-VP16 ctr	COUP-TFII conf
COc1ccc(N(C(C)C(=O)N2CCC(Cc3ccccc3)CC2)S(C)(=O)=O)cc1 (stereo unspecified)	19.3	24.0	11.2	24.2	41.8*	-3.3	29.6
CCOC(=O)C1CCN(CC(=O)Nc2c(C(=O)OC)[nH]c3ccc(Cl)cc23)CC1	1.5	21.5	21.4	10.5	41.5*	3.6	32.4
COC(=O)[C@]12C[C@H](CC(=O)NCc3ccc(OC)c(OC)c3)C(=O)N(CCc3ccc(OC)c(OC)c3)C1=C[C@H](C1CCCC1)O[C@@H]2C	nt	nt	nt	-7.8	-14.1	nt	nt
O=C(CNc1ccccc1F)Nc1cc(S(=O)(=O)N2CCCCC2)ccc1Cl	-6.1	9.6	-14.7	11.8	-38.9	nt	nt
CN1CCCC2(CCCN(Cc3nc(Cc4cccc(C(F)(F)F)c4)no3)C2)C1 (stereo unspecified)	-9.8	19.6	4.7	3.1	11.2	nt	nt
COC(=O)c1c(-c2ccc(N(C)C)cc2)sc2ccc(OC)cc12	0.4	-15.8	28.0	61.4*	56.7*	23.9*	48.5*
COc1cccc2c1C(=O)c1c(O)c3c(c(O)c1C2=O)C[C@](O)(C(C)=O)C[C@H]3O[C@@H]1C[C@@H](N)[C@@H](O)[C@@H](C)O1	-165.1	-104.8	99.0*	47.1	54.9*	36.0*	47.1*
Cc1ccc(S(=O)(=O)NCc2ccc(C(=O)N3CCN(c4ccc([N+](=O)[O-])cc4)CC3)cc2)cc1	17.0	44.1	32.3	9.2	54.7*	6.8	66.1*
CC(=O)c1ccc(OCc2cc(C(=O)N3CCC(c4ccncc4)CC3)no2)cc1	1.4	16.9	13.3	-4.4	15.1	nt	nt
O=C(C1CCC1)N1CCc2cc(S(=O)(=O)C3CCN(Cc4ccc(F)cc4)CC3)ccc21	nt	nt	nt	-20.0	-4.6	nt	nt
O=C(C1CCCN1S(=O)(=O)c1ccc([N+](=O)[O-])cc1)N1CCc2ccccc2C1 (stereo unspecified)	nt	nt	nt	-39.5	-5.7	nt	nt
CN(C)C(=O)N1CCN(C(=O)[C@H]2O[C@@H](n3ccc(N)nc3=O)[C@H](O)[C@@H]2O)CC1	nt	nt	nt	-11.8	3.9	nt	nt
